A selection: hits, their analogues and other compounds. The true share with any hit is near 3.9%.
D1 potentiator – potentiators of human D1 dopamine receptor; P21728; 360,000 compounds, 0.036% hits; HEK293 TREx D1 cells, calcium flux, dopamine EC20 potentiation; AID 504651; potentiation, % at 10 µM; in the data active = potentiation above about 30%; note: 0% is about no effect
GALK inhibitor – inhibitors of human galactokinase. Purified GALK, Kinase-Glo residual ATP luminescence. 270,000 compounds, 0.007% hits. Potency, µM (series often up to 57.5 µM), for inactives: at the top dose activity change, negative = inhibition, actives largely listed as inhibitors; note: potency is the fitted concentration of half-maximal effect; % is set by controls: 0 for no effect and ±100 for the full control effect
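Compounds were pin-transferred into ATP buffer (35 uM final), then GALK plus galactose (5 nM, 100 uM final) was added. After 1 h at room temperature, Kinase-Glo Plus was added and luminescence read after 10 min.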
D1 ag – activates the human D1 dopamine receptor; P21728; HEK293 T-REx D1 cells, calcium flux, agonist mode; activation, % at 2 µM; 360,000 compounds, 1% hits; AID 504660; in the data active = activation above about 30%; note: 0% is about no effect
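Tetracycline-induced HEK293 TREx D1 cells, force-coupled to calcium signalling, were dye-loaded with a no-wash calcium kit. Compound was pin-added after a 10 s baseline. Fluorescence was read kinetically at 1 cycle/s for 180 s, with calcium rises flagged as agonism.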
Eya2 inh – Eya2 (human) phosphatase inhibition; O00167; recombinant Eya2, OMFP fluorescence dephosphorylation (OMFP is methylfluorescein phosphate); Potency, µM (highest dose often 76.9 µM), for the others: at the highest dose activity, negative = inhibition, usual class: inhibitors; 330,000 compounds, 0.006% hits; AID 488837; note: potency is the fitted concentration of half-maximal effect; % is set by controls: 0 for no effect and ±100 for the full control effect
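Eya2 protein (added as 0.2 uM solution) was preincubated with compound for 10 min at ambient temperature in 50 mM HEPES pH 7.5, 50 mM NaCl, 5 uM MgCl2, 0.05% BSA, 1 mM DTT. OMFP (added at 50 uM) then reacted 10 min; fluorescence read at 485/525 nm.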
D1 antag – blocks dopamine activation of the human D1 receptor | P21728 | HEK293 TREx D1 cells, calcium flux, dopamine EC80; hits give low values | activity change, negative = inhibition, % at 10 µM | 360,000 compounds, 3.2% hits | AID 504652; in the data active = activity change below about -30%; note: % is set by controls: 0 for no effect and ±100 for the full control effect
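Kinetic fluorescence of a calcium dye serves as the read-out. D1-expressing Hek293 Trex cells, induced overnight at 30 C, are exposed to compound for 180 s before an EC80 dopamine addition, then read 180 s further.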
USP2a block – USP2a (human) protease inhibition; USP2 core, Ub-CHOP2 coupled fluorogenic reporter, 485/531; Potency, µM (series often up to 38.3 µM), for inactives: at the top dose activity change, negative = inhibition, usual class: inhibitors; 330,000 compounds, 0.01% hits; AID 463254;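 note: potency is the fitted concentration of half-maximal effect; plate controls were DMSO wells for no effect and full inhibition by NEM control for full effect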
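USP2 core (10nM final) preincubated 30min RT with compound in 20mM Tris-HCl pH 8.0, 2mM CaCl2, 2mM beta-mercaptoethanol, 0.05% CHAPS; 25nM Ub-CHOP2 plus 25nM reporter substrate added, fluorescence (Ex485/Em531) read after 60min.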
Active calls of the source: *; ? = inconclusive; . = no result given. Unless noted, calls come from the whole dose curve; as a rule, active = well fitted inhibition curve with a large enough effect; inconclusive = small, poorly fitted or top-dose-only effect, or effect the other way; inactive = flat fitted curve, though single readings scatter.

SMILES | D1 potentiator | GALK inhibitor | D1 ag | Eya2 inh | D1 antag | USP2a block
O=c1[nH]cnc2c1c(-c1ccccc1)cn2-c1ccc(Br)cc1 | -16 | 1% | 0 | 0% | -45* | 0%
COc1cc(Br)c(C(=O)c2nccc3cc(OC)c(OC)cc23)cc1OC | -6 | -1% | 1 | -11% | -31* | 1%
Cc1ccc(NC(=O)C2CCN(c3nc4ccccc4[nH]3)CC2)cc1Cl | 5 | . | 1 | . | -11 | .
COc1ccc(N(CC(=O)Nc2cccc(Cl)c2C)S(=O)(=O)c2c(C)nn(C)c2C)cc1 | -1 | . | 3 | . | 10 | .
O=C(c1cnn(-c2cccc(F)c2)c1-n1cccc1)N1CCN(c2ccccc2F)CC1 | -1 | . | 2 | . | -2 | .
Cc1ccc(N=CC=C2OC(C)(C)C(C)(C)O2)c(C)c1 | -3 | -1% | 1 | -10% | -42* | 2%
O=c1ccc(-c2ccccc2)nn1Cc1c(F)cccc1Cl | 1 | . | 0 | . | -22 | .
COc1ccc(OC)c(CNc2ncc(-c3ccc(F)cc3)n2C)c1 | -13 | -3% | 5 | 0% | -55* | 0%
CC1CC(C)CN(C(=O)C2CC(=O)N(c3ccc4c(c3)OCCO4)C2)C1 (stereo not drawn) | 0 | . | 1 | -4% | 4 | 0%
Cc1ccc(S(=O)(=O)N(C)C)cc1NC(=O)C1CCN(C(=O)Nc2ccccc2)CC1 | -6 | . | 2 | 13% | -34* | 2%
CN1CCN(C(=S)Nc2ccc([N+](=O)[O-])cc2)CC1 | 0 | 4% | 2 | -13% | -33* | -1%
CC(C)(C)c1ccc(OCCCNCc2ccccc2)cc1 | 5 | 1% | 61* | -5% | 26 | 0%
COc1cccc(NS(=O)(=O)c2ccc3c(c2)CCCN3C(=O)C2CCC2)c1 | -7 | . | 8 | . | -52* | .
O=C(c1cc(COc2cccc3cnccc23)on1)N1CCCC(CCCO)C1 (stereo not drawn) | -3 | -2% | 14 | -5% | -55* | 1%
O=C(NC(=S)Nc1nc(-c2ccccc2)cs1)c1cccnc1 | 10 | 0% | 13 | 4% | 0 | 1%
Cc1ccc(NC(=S)NC2CCN(Cc3ccccc3)CC2)cc1 | -5 | 1% | 17 | 1% | -64* | -1%
CCOC(=O)Cn1nc(C)n(-c2ccc(Cl)cc2)c1=O | 1 | 11% | 1 | 1% | . | 0%
COc1ccc(Nc2nc(N3CCCCC3)c3ccccc3n2)cc1 | -16 | -4% | 8 | -11% | -49* | 2%
COc1ccccc1/C=C/C(=O)OCC(=O)Nc1ccccc1Sc1ccccc1 | 1 | 0% | 50* | 3% | -16 | 2%
CO/N=C/C=C1/N(C)c2ccccc2C1(C)C | 4 | -1% | -3 | 6% | -7 | 8%
COc1ccc(NC(=O)C(C)n2nnc3sc(-c4ccccc4)cc3c2=O)cc1Cl (stereo not drawn) | -2 | . | -2 | . | -11 | .
Cc1cc(Br)ccc1NC(=O)CCSc1ccccc1 | -2 | -1% | 1 | -16% | 1 | 2%
Cc1ccc(Cl)cc1NC(=O)Cn1c(=O)n(Cc2ccccc2)c(=O)c2oc3ccccc3c21 | -3 | . | 0 | . | -2 | .
Oc1cccc(NC(=S)N=Nc2c(O)[nH]c3ccccc23)c1 | -19 | -1% | 7 | 8% | -31* | -1%
COC(=O)c1sccc1NC(=O)Nc1cccc([N+](=O)[O-])c1 | -4 | 3% | 5 | -1% | -38* | 2%
CCOC(=O)c1c(-c2ccc(C)cc2)csc1NC(=O)c1cc(=O)c2ccc(C)cc2o1 | 0 | . | 2 | . | -10 | .
Cc1ccc(N2CC(NC(=O)c3ccccc3C(F)(F)F)CC2=O)cc1C (stereo not drawn) | 5 | . | 0 | . | . | .
CC(C)CCN(CCC(C)C)CC(O)Cn1c2ccccc2c(=O)c2ccccc21 (stereo not drawn) | 10 | 4% | 3 | -4% | 32 | 1%

Assay outcomes as filed in PubChem BioAssay.
